Experimental data from PubChem BioAssay (Tox21).
Inconclusive results are not listed. Activity calls are given as the source filed them. Calls come from the whole dose curve; as a rule, active = well fitted inhibition curve with a large enough effect in the signal ratio in the repeat runs, with a control signal flat; inconclusive = weak or mixed curves, or effect the other way; inactive = flat fitted curve, though single readings scatter; the % refers to the signal ratio.

Molecular target: D(2) dopamine receptor (Homo sapiens) (UniProt P14416)
Sequence (P14416 whole entry, looked up): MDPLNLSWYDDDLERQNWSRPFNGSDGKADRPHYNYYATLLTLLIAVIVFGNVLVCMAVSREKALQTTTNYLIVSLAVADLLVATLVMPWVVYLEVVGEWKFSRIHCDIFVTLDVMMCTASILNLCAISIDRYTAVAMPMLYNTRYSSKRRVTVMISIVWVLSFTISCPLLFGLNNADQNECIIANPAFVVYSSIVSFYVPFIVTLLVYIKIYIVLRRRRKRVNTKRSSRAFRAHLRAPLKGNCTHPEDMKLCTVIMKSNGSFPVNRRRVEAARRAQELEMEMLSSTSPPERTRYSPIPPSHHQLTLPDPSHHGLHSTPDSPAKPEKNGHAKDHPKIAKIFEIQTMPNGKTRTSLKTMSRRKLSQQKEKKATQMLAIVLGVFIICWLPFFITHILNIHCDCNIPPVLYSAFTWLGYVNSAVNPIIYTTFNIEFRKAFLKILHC
Experiment: Dopamine D2 receptor (DRD2) small molecule antagonists, cell-based qHTS assay (AID 1963595)
Settings: HEK293-DRD2 cAMP HTRF antagonist mode; series mostly up to 92.4 µM; activity change, negative = inhibition: at the top concentration
Description: National Center for Advancing Translational Sciences [NCATS]
Division of Preclinical Innovation [DPI]
U.S. Environmental Protection Agency [EPA]
National Institutes of Environmental Health Sciences [NIEHS]
National Toxicology Program [NTP]
U.S. Food and Drug Administration [FDA]
DRD2 is the D2 subtype of the dopamine receptor, which is coupled to Gi subtype of G protein-coupled receptor. This G protein-coupled receptor inhibits adenylyl cyclase activity. The DRD2-HEK293 cell line stably expressing D2 dopamine receptor can be used for screening agonists and antagonists of interactions between D2 and its ligands. The Hek293-DRD2 cAMP assay is based on HTRF technology. It measures changes of cAMP accumulation in response to Gi coupled GPCR activation or inhibition.
Tox21 Assay Protocol Summary:
DRD2-Hek293 cells were dispensed at 600 cells/3uL/well in 1536-well white plates using a Multidrop Dispenser. After the assay plates were incubated at a 37 C/5% CO2 incubator for 24 h, 1 uL of Ro20-1724 at final concentration of 0.1 mM was transferred to the assay plate by a Flying Reagent Dispenser. Following Ro20-1724 addition, 23 nL of compound dissolved in DMSO, positive controls or DMSO only was added to the assay plates via Wako pintool station. The assay plates were incubated at room temperature for 10 min. Next, 1 uL of mixture of NKH477 (final concentration at 200 nM) and quinpirole (final concentration at 12 nM) was added into the plates. After the assay plates were incubated at room temperature for an additional 30 min, 2.5 ul/well of cAMP-d2 and 2.5 ul/well of anti-cAMP-cryptate were added respectively into the assay plates using a Flying Reagent Dispenser. The plates were incubated at room temperature for 1 h. The fluorescence intensity in the plates was measured at 340 nm excitation and 665 & 620 nm emission by an Envision plate reader.
% is set by controls: 0 for no effect and ±100 for the full control effect; potency is the fitted concentration of half-maximal effect.

Question: How did the “activity change, negative = inhibition” value turn out when `Cc1ccc(C(C)C)cc2c(C)ccc1-2` was run?
Answer: Its value is -0.958% [at 42.5 µM] (inactive).

Question: Which “activity change, negative = inhibition” value does the source give for `Cn1c(=O)c2c(ncn2CCO)n(C)c1=O` here?
Answer: Its value is 5.98% [at 42.5 µM] (inactive).

Question: With `CCO/C=C1\N=C(c2ccccc2)OC1=O` as the molecule, how does the “activity change, negative = inhibition” value read?
Answer: The value was -0.586% (inactive).

Question: Which “activity change, negative = inhibition” value does the source give for `O=C(O)CCCl` here?
Answer: The value was -4.18% (inactive).

Question: `OC1CCCCC1c1ccccc1` (stereo not given) was tested. Which “activity change, negative = inhibition” value did it give?
Answer: Its value is 11.7% (inactive).

Question: How did the “activity change, negative = inhibition” value turn out when `CC(C)CCCC(C)CC=O` (stereo not given) was run?
Answer: Its value is 8.51% (inactive).

Question: Which “activity change, negative = inhibition” value does the source give for `CC(C)=CC(C)(C)C` here?
Answer: The value was -0.737% (inactive).

Question: `CCC(C)COC(C)=O` (stereo not given) was tested. Which “activity change, negative = inhibition” value did it give?
Answer: The value was -0.552% (inactive).

Question: With `Nc1c(I)cc(I)c(C(=O)N(CCC(=O)O)c2ccccc2)c1I` as the molecule, how does the “activity change, negative = inhibition” value read?
Answer: Its value is 2.78% [at 42.5 µM] (inactive).

Question: With `O=[N+]([O-])c1ccc(Nc2ccc(Nc3ccccc3)c(S(=O)(=O)O)c2)c([N+](=O)[O-])c1` as the molecule, how does the “activity change, negative = inhibition” value read?
Answer: Its value is -1.81% (inactive).

Question: With `C[C@H](CCC(=O)O)[C@H]1CC[C@H]2[C@@H]3CC[C@@H]4C[C@H](O)CC[C@]4(C)[C@H]3CC[C@]12C` as the molecule, how does the Potency read?
Answer: Its Potency is “inactive”.

Question: For `Cc1[nH]cnc1C[C@H]1CCc2c(C)c3ccccc3n2C1=O`, which Potency is on record?
Answer: Its Potency is 53.1 µM (active).

Question: How did the “activity change, negative = inhibition” value turn out when `CC(C)(C)NC(=O)[C@@H]1C[C@@H]2CCCC[C@@H]2CN1C[C@@H](O)[C@H](Cc1ccccc1)NC(=O)[C@H](CC(N)=O)NC(=O)c1ccc2ccccc2n1` was run?
Answer: The value was -3.88% (inactive).

Question: For `COc1ccc(-c2cc(=S)ss2)cc1`, which “activity change, negative = inhibition” value is on record?
Answer: Its value is 17.6% [at 42.5 µM] (inactive).

Question: Which “activity change, negative = inhibition” value does the source give for `C/C=C1/C(=O)C[C@H]2[C@@H]3CCC4=CC(=O)CC[C@]4(C)[C@H]3CC[C@]12C` here?
Answer: The value was 0.616% (inactive).

Question: `CCCC(=O)Nc1ccc(OCC(O)CNC(C)C)c(C(C)=O)c1` (stereo not given) was tested. Which “activity change, negative = inhibition” value did it give?
Answer: The value was -0.744% [at 42.5 µM] (inactive).

Question: With `CC(=O)[C@H]1[C@H](C#N)C[C@H]2[C@@H]3CC=C4C[C@@H](O)CC[C@]4(C)[C@H]3CC[C@@]21C` as the molecule, how does the “activity change, negative = inhibition” value read?
Answer: The value was 10.9% [at 42.5 µM] (inactive).

Question: With `Cc1ncc([N+](=O)[O-])n1CC(O)CCl` (stereo not given) as the molecule, how does the “activity change, negative = inhibition” value read?
Answer: Its value is 0.859% [at 42.5 µM] (inactive).

Question: With `CO[C@@H]1[C@@H](OC)[C@H](C)[C@@](O)(CC(=O)O)O[C@H]1[C@H](C)[C@H]1O[C@@]2(CC[C@@](C)([C@H]3CC[C@@](C)([C@@H]4O[C@@H]([C@H]5O[C@](C)(O)[C@H](C)C[C@@H]5C)C[C@@H]4OC4C[C@H](OC)[C@@H](OC)[C@H](C)O4)O3)O2)C[C@H](O)[C@H]1C` (stereo not given in full) as the molecule, how does the “activity change, negative = inhibition” value read?
Answer: Its value is -1.1% [at 42.5 µM] (inactive).

Question: With `Oc1ccc2ccccc2c1` as the molecule, how does the Potency read?
Answer: The Potency was “inactive”.

Question: `CCNC(=O)/C=C/c1cccc(Br)c1` was tested. Which “activity change, negative = inhibition” value did it give?
Answer: The value was -1.2% [at 42.5 µM] (inactive).

Question: For `N[C@@H]1CONC1=O`, which “activity change, negative = inhibition” value is on record?
Answer: The value was 2.9% [at 42.5 µM] (inactive).

Question: With `COC(=O)c1nc(Cl)c(Cl)nc1N` as the molecule, how does the “activity change, negative = inhibition” value read?
Answer: Its value is -4.37% [at 42.5 µM] (inactive).

Question: Which “activity change, negative = inhibition” value does the source give for `O=S(=O)(O)SSS(=O)(=O)O` here?
Answer: Its value is -10.5% (inactive).

Question: `O=C(Nc1ccc(C(=O)O)c(O)c1)c1ccccc1` was tested. Which “activity change, negative = inhibition” value did it give?
Answer: The value was 10.4% [at 42.5 µM] (inactive).

Question: For `O=c1oc2cc(O)ccc2c2oc3cc(O)ccc3c12`, which “activity change, negative = inhibition” value is on record?
Answer: The value was 8.96% (inactive).

Question: For `CCCC(=O)OCC`, which “activity change, negative = inhibition” value is on record?
Answer: Its value is -2.37% (inactive).

Question: Which “activity change, negative = inhibition” value does the source give for `CC(Cc1ccc(O)c(O)c1)C(C)Cc1ccc(O)c(O)c1` (stereo not given) here?
Answer: Its value is 4.07% (inactive).

Question: With `CC(=O)OC/C=C(/C)CCC=C(C)C` as the molecule, how does the “activity change, negative = inhibition” value read?
Answer: The value was -2.04% (inactive).

Question: For `C=CCCCCCCCCOC(C)=O`, which “activity change, negative = inhibition” value is on record?
Answer: Its value is -3.43% (inactive).

Question: For `CCCCCCCCS(=O)C(C)Cc1ccc2c(c1)OCO2` (stereo not given), which “activity change, negative = inhibition” value is on record?
Answer: Its value is -21.3% (inactive).

Question: With `O=CNc1ccccc1` as the molecule, how does the “activity change, negative = inhibition” value read?
Answer: The value was -4.61% (inactive).

Question: How did the “activity change, negative = inhibition” value turn out when `O=C(O)CNC(=O)CNC(=O)CNC(=O)CSC(=O)c1ccccc1` was run?
Answer: The value was -0.0526% [at 42.5 µM] (inactive).

Question: For `Cc1ccccc1OCC(=O)O`, which “activity change, negative = inhibition” value is on record?
Answer: Its value is 0.616% (inactive).

Question: With `CCN(CC)CCNc1ccc(CO)c2sc3ccccc3c(=O)c12` as the molecule, how does the “activity change, negative = inhibition” value read?
Answer: Its value is -2.89% [at 42.5 µM] (inactive).

Question: For `CC(C)(C)CCCCCCOC(=O)c1ccccc1C(=O)OCCCCCCC(C)(C)C`, which “activity change, negative = inhibition” value is on record?
Answer: The value was -3.69% (inactive).

Question: For `CC(=O)OCC1=C(C(=O)O)N2C(=O)[C@@H](NC(=O)CSc3ccncc3)[C@H]2SC1`, which “activity change, negative = inhibition” value is on record?
Answer: Its value is -0.585% [at 42.5 µM] (inactive).

Question: How did the “activity change, negative = inhibition” value turn out when `COc1cc(Cl)c(OC)cc1N` was run?
Answer: Its value is -0.106% (inactive).

Question: With `CCOC(=O)[C@@](C)(N)Cc1ccc(O)c(O)c1` as the molecule, how does the “activity change, negative = inhibition” value read?
Answer: The value was 0.63% [at 42.5 µM] (inactive).

Question: `NCc1ccccc1` was tested. Which “activity change, negative = inhibition” value did it give?
Answer: The value was 0.417% (inactive).
